Measurements from PubChem BioAssay (NCATS).
“And” between values parts separate entries of the source, which are not always exact repeats. Equal entries are not always repeated. Records with an inconclusive call do not appear. The source made the active and inactive calls. Unless noted, the call rests on the fitted dose curve; in most records, active means well fitted curve in the direction sought with a large enough effect; inconclusive means small, poorly fitted or top-dose-only effect, or another doubt; inactive means no such curve, though single readings can be large; an effect the other way counts as inactive or inconclusive.

Legend:
[1] = Cell Viability - MRC5 (AID 434; calls by dose curve;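 further: potency means the concentration at half of the fitted maximal effect; cells exposed to compound for 40 hours at 37 °C; potency reflects cytotoxicity seen as loss of intracellular ATP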); conditions: MRC5 lung fibroblast viability, qHTS
Procedure, shortened: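 qHTS cytotoxicity in human lung fibroblast MRC5 cells; 40 hr treatment, 37 °C; cellular ATP by luciferase luminescence; DMSO = 0%, 100 uM tamoxifen = 100% inhibition; Hill-fit AC50.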

[2] = Cellular Toxicity (caspase-3) HepG2 (AID 654); conditions: HepG2 caspase-3 activation, luminescence; series mostly up to 92.2 µM;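 further: cells exposed to compound for 16 hours before reading; 0% = DMSO alone and 100% = caspase signal from 100 µM tamoxifen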
Procedure, shortened: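 qHTS, HepG2, 1500 cells/well, complete medium; cpd 16 h 37 °C; Caspase-Glo 3/7, 20 min RT; lum. Norm: DMSO vs 100 uM tamoxifen; AC50 Hill fit.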

[3] = Cellular Toxicity (caspase-3) HUV-EC-C (AID 656); conditions: HUV-EC-C cells, caspase-3 activation (apoptosis); series mostly up to 92.2 µM
Procedure, shortened: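 Read-out: luminescence proportional to caspase 3/7 activity, measured 20 min after adding Caspase-Glo 3/7 reagent. Cells (HUV-EC-C) had received compound for 16 hr at 37°C. Increases relative to DMSO and 100 uM tamoxifen gave concentration-response AC50 values.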

[4] = Cellular Toxicity (caspase-3) SHSY5Y (AID 657); conditions: SH-SY5Y caspase-3 activation; series mostly up to 91.7 µM
Procedure, shortened: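 Cells plated and incubated 5 h at 37 °C, dosed over a concentration range, incubated 16 h, then given Caspase-Glo 3/7 reagent for 1 h at room temperature before luminescence reading. Staurosporine (10 uM) defined full stimulation.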

[5] = Cellular Toxicity (caspase-3) MRC-5 (AID 659); conditions: MRC-5 cells, luminescence, normalized: DMSO 0%, 10 µM staurosporine 100%; series mostly up to 91.7 µM
Procedure, shortened: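 Concentration-dependent caspase 3/7 activation is measured in human normal lung fibroblasts (MRC-5) following 16-hour treatment. AC50 values come from standard Hill-equation modeling of luminescence normalized to DMSO and 10 uM staurosporine.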

[6] = Cellular Toxicity (caspase-3) Mesangial (AID 660); conditions: mesangial cells, normalized: DMSO 0%, 100 µM tamoxifen 100%; series mostly up to 91.7 µM;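 further: cells exposed to compound for 16 h before the caspase read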
Procedure, shortened: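 Concentration-response qHTS: compound-induced rise in caspase 3/7 luminescence in human mesangial cells after 16 h, normalized to DMSO and 100 uM tamoxifen controls.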

[7] = Cellular Toxicity (caspase-3) SK-N-SH (AID 661); conditions: SK-N-SH caspase-3 activation, qHTS, DMSO as zero, staurosporine as full; series mostly up to 91.7 µM
Procedure, shortened: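 Caspase 3/7 activation is measured as a luminescence increase from aminoluciferin released by substrate cleavage in SK-N-SH cells after 16 hr compound treatment; values are AC50 from concentration-response curves.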

[8] = Cellular Toxicity (caspase-3) H-4-II-E (AID 663); conditions: H-4-II-E rat hepatoma; Potency: caspase-3 activation; series mostly up to 92.2 µM;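 further: cells exposed to compound for 16 hr before readout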
Procedure, shortened: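 Apoptosis induction is scored as increased luminescence from caspase 3/7 substrate cleavage in rat hepatoma H-4-II-E cells exposed to compound for 16 hr. Activity is scaled between DMSO and 100 uM tamoxifen.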

[9] = Cellular Toxicity (caspase-3) N2a (AID 665); conditions: N2a cells, luminescence, normalized: DMSO 0%, 10 µM staurosporine 100%; series mostly up to 92.2 µM;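 further: compound exposure lasted 16 h at 37 °C before readout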
Procedure, shortened: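 Plated mouse neuroblastoma N2a cells received titrated compounds for 16 h in complete medium. Caspase activity was then detected with a peptide-aminoluciferin luminescent reagent.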

[10] = Cellular Toxicity (caspase-3) NIH 3T3 (AID 666); conditions: NIH 3T3 caspase-3 activation, apoptosis/toxicity, 0% DMSO, 100% is 100 µM tamoxifen; series mostly up to 92.2 µM;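 further: caspase signal read after 16 h compound exposure; 0% = DMSO basal and 100% = 100 µM tamoxifen stimulation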
Procedure, shortened: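 Concentration-response qHTS in NIH 3T3 mouse fibroblasts scores caspase-3/7 activation as rising luminescence after 16 hr compound exposure. Signals are scaled between DMSO-only and 100 uM tamoxifen.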

[11] = Cellular Toxicity (caspase-3) Renal Proximal Tubule (AID 667); conditions: renal proximal tubule cells, primary cells freshly taken from rat; Potency: caspase-3 activation; series mostly up to 91.7 µM;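 further: cells exposed to compound for 16 hours at 37 °C before detection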
Procedure, shortened: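 In qHTS format, rat primary proximal tubule cells seeded at 1000 per well are exposed to compounds for 16 hours at 37 °C. An increase in Caspase-Glo 3/7 luminescence indicates caspase activation.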

[12] = MultiTox-Fluor Cytotoxicity Assay - LYMP1-001 - Dead Cells (AID 946); conditions: LYMP1-001 lymphoblastoid cells, dead-cell protease fluorescence; series mostly up to 92.2 µM;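 further: 0% = DMSO and 100% = tetraoctylammonium bromide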
Procedure, shortened: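 Seed 2500 LYMP1-001 cells/well, incubate 5 hr at 37 C; add compound, 16 hr at 37 C; add MultiTox-Fluor reagent, 60 min RT; read dead-cell fluorescence Ex/Em=485/520. Normalize to DMSO and 15 uM tetraoctylammonium bromide.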

[13] = Cell Viability - LYMP1-002 - Assay at 16 hr (AID 948); conditions: LYMP1-002 lymphoblastoid cell viability; series mostly up to 92.2 µM;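 further: 0% = DMSO alone and full effect = 92 µM tetraoctylammonium bromide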
Procedure, shortened: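 Acute cytotoxicity is scored as a concentration-dependent fall in intracellular ATP in a human lymphoblastoid line (LYMP1-002) after 16 hr compound exposure at 37 C, measured by luciferase luminescence.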

[14] = MultiTox-Fluor Cytotoxicity Assay - LYMP1-002 - Live Cells (AID 955); conditions: LYMP1-002 lymphoblastoid live-cell protease fluorescence viability; series mostly up to 46.1 µM; further: on the % scale 0 is the no-effect control and ±100 the full control effect
Procedure, shortened: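 Cytotoxicity in the human lymphoblastoid line LYMP1-002 is measured as loss of live-cell protease activity after 16 h treatment in complete culture medium. AC50 is derived from Hill-equation fits of qHTS concentration-response data.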

[15] = MultiTox-Fluor Cytotoxicity Assay - LYMP1-003 - Live Cells (AID 962); conditions: LYMP1-003 lymphoblastoid cells, MultiTox-Fluor live-cell protease fluorescence; series mostly up to 92.2 µM;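 further: 0% = DMSO only and full loss = 92 µM tetraoctylammonium bromide; cytotoxic hits lower the live-cell protease signal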
Procedure, shortened: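 Cells plated at 2500 per well and incubated 5 hr; compounds added and incubated 16 hr at 37 C; MultiTox-Fluor reagent added for 60 min at room temperature; fluorescence of liberated AFC measured at 405/510 nm.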

[16] = Cell Viability - LYMP1-003 - Assay at 24 hr (AID 963); conditions: LYMP1-003 lymphoblastoid cell viability; series mostly up to 92.2 µM;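 further: plate controls were DMSO only for no effect and tetraoctylammonium bromide positive control for full effect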
Procedure, shortened: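 Acute toxicity in LYMP1-003 lymphoblastoid cells: 24 hr compound treatment at 37 C, ATP measured with CellTiter-Glo after 30 min at room temperature. AC50 derived by fitting the Hill equation to qHTS titrations.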

[17] = Cell Viability - LYMP1-002 - Assay at 24 hr (AID 993); conditions: LYMP1-002 lymphoblastoid cells viability; series mostly up to 92.2 µM; further: on the % scale 0 is the no-effect control and ±100 the full control effect
Procedure, shortened: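 qHTS, LYMP1-002 lymphoblastoid, 24 h cpd, 37 C, CellTiter-Glo ATP luminescence; AC50 via Hill eq.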

[18] = qHTS Assay for Identification of Small Molecule Inducers of Hypoxia Response (AID 2120; active means well fitted curve in the direction sought with a large enough effect in the signal ratio, with a control signal flat, not every such curve was filed as active; the % refers to the signal ratio; further: 0% is about no effect); conditions: hypoxia response reporter cells, beta-lactamase ratio readout; series mostly up to 104 µM
Procedure, shortened: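 Induction of beta-lactamase reporter activity was measured in CellSensor HRE-bla ME-180 cells after 17 h compound treatment at 37 degrees C, using CCF4 substrate and the 460nm/530nm emission ratio to derive AC50 values.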

[19] = target: Peroxisome proliferator-activated receptor alpha (Homo sapiens) (UniProt Q07869); assay: qHTS assay for small molecule agonists of the peroxisome proliferator-activated receptor alpha (PPARalpha) signaling pathway (AID 651778); conditions: PathHunter PPARalpha complementation, chemiluminescence, 6 h; max response: hits give high values; further: % of control where 0% means no effect
Procedure, shortened: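 Chemiluminescence from complemented enzyme reported PPARalpha activation in cells after 6 hr of compound treatment at 37 C. The detection reagent was incubated for 60 min at room temperature, and compounds were scored as agonists.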

[20] = qHTS assay for small molecule agonists of the antioxidant response element (ARE) signaling pathway measured by Nrf2-dependant transcriptional activity - cell viability counter screen (AID 720653; active means well fitted curve in the direction sought with a large enough effect in the repeat runs; an effect the other way counts as inactive or inconclusive; further: on the % scale 0 is the no-effect control and ±100 the full control effect); conditions: ARE-bla HepG2 viability, CellTiter-Glo ATP luminescence, 16 h; max response: hits give low values
Procedure, shortened: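 Cytotoxicity counter screen: intracellular ATP quantified by CellTiter-Glo luminescence in the same ARE-bla HepG2 plates, after 16 h compound exposure and a 2 h beta-lactamase substrate step.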

Chain of Peroxisome proliferator-activated receptor alpha (Homo sapiens) (Q07869 whole entry, looked up): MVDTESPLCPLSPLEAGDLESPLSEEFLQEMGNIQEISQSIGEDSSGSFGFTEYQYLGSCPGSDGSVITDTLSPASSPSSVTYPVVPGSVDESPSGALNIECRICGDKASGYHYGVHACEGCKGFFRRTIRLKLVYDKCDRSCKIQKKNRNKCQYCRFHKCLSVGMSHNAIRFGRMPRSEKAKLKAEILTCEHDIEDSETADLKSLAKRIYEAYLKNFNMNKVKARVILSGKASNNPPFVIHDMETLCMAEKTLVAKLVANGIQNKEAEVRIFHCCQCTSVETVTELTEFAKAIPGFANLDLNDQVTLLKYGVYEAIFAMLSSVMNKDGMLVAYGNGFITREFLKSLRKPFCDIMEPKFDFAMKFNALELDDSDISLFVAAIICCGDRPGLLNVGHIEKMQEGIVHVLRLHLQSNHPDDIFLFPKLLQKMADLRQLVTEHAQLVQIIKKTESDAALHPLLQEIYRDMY

C[Si](C)(C)Cl
inactive: Potency [1] > 92 µM | Potency [2] | Potency [3] | Potency [4] | outcome [5] | outcome [6] | outcome [7] | Potency [8] | outcome [9] | outcome [10] | Potency [11] | Potency [12] | Potency [13] | outcome [14] | Potency [15] | Potency [16] | Potency [17] | Potency [18] | max response [19] -1.44% | max response [20] -8.15%

c1ccc2c(c1)ccc1ccccc12
inactive: Potency [1] > 92 µM | Potency [2] | Potency [3] | Potency [4] | outcome [5] | outcome [6] | outcome [7] | Potency [8] | outcome [9] | outcome [10] | Potency [11] | Potency [12] | Potency [13] | outcome [14] | Potency [15] | Potency [16] | Potency [17] | Potency [18] | max response [19] -2.79% and 0.0819% | max response [20] -0.337% and -2.44%

c1ccncc1
inactive: Potency [1] > 92 µM | Potency [2] | Potency [3] | Potency [4] | outcome [5] | outcome [6] | outcome [7] | Potency [8] | outcome [9] | outcome [10] | Potency [11] | Potency [12] | Potency [13] | outcome [14] | Potency [15] | Potency [16] | Potency [17] | Potency [18] | max response [19] -4.5% | max response [20] -7.78%

CCN(CC)c1ccc(N)cc1
inactive: Potency [2] | Potency [3] | outcome [5] | outcome [6] | outcome [7] | Potency [8] | outcome [9] | outcome [10] | Potency [11] | Potency [13] | Potency [15] | Potency [16] | Potency [17] | Potency [18] | max response [19] -0.774%

Nc1cnn([C@@H]2O[C@H](CO)[C@@H](O)[C@H]2O)c(=O)n1
inactive: Potency [1] > 92 µM | Potency [2] | Potency [3] | Potency [4] | outcome [5] | outcome [6] | outcome [7] | Potency [8] | outcome [9] | outcome [10] | Potency [11] | Potency [12] | Potency [13] | outcome [14] | Potency [15] | Potency [16] | Potency [17] | Potency [18] | max response [19] -1.23% | max response [20] 20.2%

O=C1OC(=O)c2ccccc21
inactive: Potency [1] > 92 µM | Potency [2] | Potency [3] | Potency [4] | outcome [5] | outcome [6] | outcome [7] | Potency [8] | outcome [9] | outcome [10] | Potency [11] | Potency [12] | Potency [13] | outcome [14] | Potency [15] | Potency [16] | Potency [17] | Potency [18] | max response [19] 5.7% | max response [20] -7.68%

CC(=O)Nc1cccc(C)c1
inactive: Potency [1] > 92 µM | Potency [2] | Potency [3] | Potency [4] | outcome [5] | outcome [6] | outcome [7] | Potency [8] | outcome [9] | outcome [10] | Potency [11] | Potency [12] | Potency [13] | outcome [14] | Potency [15] | Potency [16] | Potency [17] | Potency [18] | max response [19] -3.01% | max response [20] -7.75%

O=C=Nc1ccc(Cl)c(Cl)c1
inactive: Potency [2] | Potency [3] | Potency [4] | outcome [5] | outcome [6] | outcome [7] | Potency [8] | outcome [9] | outcome [10] | Potency [11] | Potency [13] | Potency [15] | Potency [16] | Potency [17] | Potency [18] | max response [19] 21.6% | max response [20] -6.45%

C=CC(C)(O)CCCC(C)CCCC(C)CCCC(C)C (stereo not given)
inactive: Potency [1] > 92 µM | Potency [2] | Potency [3] | Potency [4] | outcome [5] | outcome [6] | outcome [7] | Potency [8] | outcome [9] | outcome [10] | Potency [11] | Potency [12] | Potency [13] | outcome [14] | Potency [15] | Potency [16] | Potency [17] | Potency [18] | max response [19] 2.41% | max response [20] 0.618%

CC(/C=C/C=C(C)/C=C/C(=O)O)=C\C=C\C=C(C)\C=C\C=C(C)\C=C\C(=O)O
inactive: Potency [1] > 92 µM | Potency [2] | Potency [3] | Potency [4] | outcome [5] | outcome [6] | outcome [7] | Potency [8] | outcome [9] | Potency [11] | Potency [12] | Potency [13] | outcome [14] | Potency [15] | Potency [16] | Potency [17] | Potency [18] | max response [19] -2.62% | max response [20] -1.24%

Brc1cc(Br)c(Oc2cc(Br)c(Br)cc2Br)cc1Br
inactive: Potency [1] > 92 µM | Potency [2] | Potency [3] | Potency [4] | outcome [5] | outcome [6] | outcome [7] | Potency [8] | outcome [9] | outcome [10] | Potency [11] | Potency [12] | Potency [13] | outcome [14] | Potency [15] | Potency [16] | Potency [17] | Potency [18] | max response [19] -1.94% | max response [20] -7.08%

c1ccc(Nc2cccc3ccccc23)cc1
inactive: Potency [1] > 92 µM | Potency [2] | Potency [3] | Potency [4] | outcome [5] | outcome [6] | outcome [7] | Potency [8] | outcome [9] | outcome [10] | Potency [11] | Potency [12] | Potency [13] | outcome [14] | Potency [15] | Potency [16] | Potency [17] | Potency [18] | max response [20] -11.3% and -26.9%
